Results taken from PubChem BioAssay AID1159580 (chemical genetic matrix, 2015).
Among all 5,500 compounds or so, about 2,000 (36%) were called active. About 18% were inconclusive and are not listed. Rule as the data show it: active = normalized growth mostly below about 0.91 (no sharp cut-off); inconclusive = no clear call, values can overlap the other calls; inactive = mostly above about 0.92. The list shows a part of the results.

Assay: chemical genetic growth profiling, strain panel (AID 1159580);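 also: tested at 20 µM; growth read once vehicle control cultures reached saturation at 30 °C; 1 = growth at the plate median or of vehicle wells; lower values mean less growth of the strain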
Settings: S. cerevisiae deletion strains, growth OD

Measured: normalized growth

N[C@@H](CCC(=O)N[C@@H](CCSC(CC(=O)O)C(=O)O)C(=O)NCC(=O)O)C(=O)O (stereo not given in full)
inactive: locus YAL021C, strain ccr4, stronger effect = lower value 0.991 | locus YAL026C, strain drs2, stronger effect = lower value 1 | locus YAL030W, strain snc1, stronger effect = lower value 0.992 | locus YBL061C, strain skt5, stronger effect = lower value 0.989 | locus YBR009C, strain hhf1, stronger effect = lower value 1.03 | locus YBR023C, strain chs3, stronger effect = lower value 0.987 | locus YBR171W, strain sec66, stronger effect = lower value 0.988 | locus YBR231C, strain swc5, stronger effect = lower value 0.993 | locus YBR279W, strain paf1, stronger effect = lower value 0.996 | locus YCL011C, strain gbp2, stronger effect = lower value 0.995 | locus YCL016C, strain dcc1, stronger effect = lower value 0.988 | locus YCL061C, strain MRC1, stronger effect = lower value 1 | locus YCL069W, strain vba3, stronger effect = lower value 0.997 | locus YCR088W, strain abp1, stronger effect = lower value 0.988 | locus YDL005C, strain med2, stronger effect = lower value 0.99 | locus YDL040C, strain nat1, stronger effect = lower value 0.997 | locus YDR001C, strain nth1, stronger effect = lower value 0.994 | locus YDR069C, strain doa4, stronger effect = lower value 0.987 | locus YDR137W, strain rgp1, stronger effect = lower value 0.987 | locus YDR159W, strain sac3, stronger effect = lower value 0.996 | locus YDR195W, strain ref2 0.97 | locus YDR297W, strain sur2, stronger effect = lower value 0.981 | locus YDR334W, strain swr1, stronger effect = lower value 1 | locus YDR335W, strain msn5, stronger effect = lower value 0.996 | locus YDR392W, strain spt3, stronger effect = lower value 1.01 | locus YEL003W, strain gim4, stronger effect = lower value 1.01 | locus YEL037C, strain rad23, stronger effect = lower value 0.994 | locus YEL061C, strain CIN8 (second series), stronger effect = lower value 0.998 | locus YER015W, strain faa2, stronger effect = lower value 0.993 | locus YER016W, strain bim1, stronger effect = lower value 0.978 | locus YER111C, strain swi4, stronger effect = lower value 0.998 | locus YER155C, strain BEM2 (second series), stronger effect = lower value 1.01 | locus YFR010W, strain ubp6, stronger effect = lower value 1.02 | locus YGL167C, strain pmr1, stronger effect = lower value 0.997 | locus YGL173C, strain kem1, stronger effect = lower value 1.01 | locus YGL227W, strain vid30, stronger effect = lower value 0.999 | locus YGL240W, strain doc1, stronger effect = lower value 0.999 | locus YGL253W, strain hxk2, stronger effect = lower value 0.991 | locus YHR013C, strain ard1, stronger effect = lower value 1 | locus YHR027C, strain rpn1, stronger effect = lower value 0.994 | locus YHR030C, strain SLT2, stronger effect = lower value 0.999 | locus YHR079C, strain IRE1, stronger effect = lower value 0.988 | locus YHR142W, strain chs7, stronger effect = lower value 1 | locus YJL092W, strain hpr5, stronger effect = lower value 1 | locus YJL095W, strain BCK1 (second series), stronger effect = lower value 1.02 | locus YJL095W, strain BCK1, stronger effect = lower value 1.01 | locus YJL115W, strain asf1, stronger effect = lower value 1.01 | locus YJL129C, strain trk1, stronger effect = lower value 0.99 | locus YJL154C, strain vps35, stronger effect = lower value 0.992 | locus YJL164C, strain tpk1, stronger effect = lower value 1.01 | locus YJL166W, strain qcr8, stronger effect = lower value 0.994 | locus YJL187C, strain SWE1, stronger effect = lower value 0.992 | locus YJR066W, strain TOR1, stronger effect = lower value 0.997 | locus YKL160W, strain elf1, stronger effect = lower value 0.984 | locus YKR026C, strain gcn3, stronger effect = lower value 0.993 | locus YKR091W, strain srl3, stronger effect = lower value 1 | locus YLL001W, strain dnm1, stronger effect = lower value 1.01 | locus YLL026W, stronger effect = lower value 1 | locus YLL041C, strain sdh2, stronger effect = lower value 1.01 | locus YLR027C, strain aat2, stronger effect = lower value 0.996 | locus YLR113W, strain HOG1, stronger effect = lower value 1 | locus YLR221C, strain rsa3, stronger effect = lower value 1.01 | locus YLR258W, strain gsy2, stronger effect = lower value 1.01 | locus YLR262C, strain YPT6 (second series), stronger effect = lower value 0.992 | locus YLR320W, strain mms22, stronger effect = lower value 1.01 | locus YLR342W, strain FKS1, stronger effect = lower value 0.99 | locus YLR357W, strain rsc2, stronger effect = lower value 0.996 | locus YLR370C, strain arc18, stronger effect = lower value 0.997 | locus YLR384C, strain iki3, stronger effect = lower value 0.964 | locus YML120C, strain ndi1, stronger effect = lower value 0.993 | locus YMR058W, strain fet3, stronger effect = lower value 0.991 | locus YMR125W, strain sto1, stronger effect = lower value 1.01 | locus YMR129W, stronger effect = lower value 0.99 | locus YMR205C, strain PFK2, stronger effect = lower value 1 | locus YMR231W, strain pep5, stronger effect = lower value 0.995 | locus YNL071W, strain lat1, stronger effect = lower value 1.01 | locus YNL183C, strain NPR1, stronger effect = lower value 0.937 | locus YNL209W, strain ssb2, stronger effect = lower value 0.981 | locus YNL248C, strain rpa49, stronger effect = lower value 1.02 | locus YNL322C, strain KRE1 (second series), stronger effect = lower value 0.979 | locus YNR049C, strain mso1, stronger effect = lower value 0.997 | locus YOR001W, strain rrp6, stronger effect = lower value 1.02 | locus YOR070C, strain gyp1, stronger effect = lower value 0.999 | locus YOR080W, strain dia2, stronger effect = lower value 0.982 | locus YOR083W, strain WHI5, stronger effect = lower value 0.985 | locus YOR106W, strain vam3, stronger effect = lower value 0.976 | locus YOR231W, strain MKK1, stronger effect = lower value 0.991 | locus YOR265W, strain rbl2, stronger effect = lower value 0.998 | locus YOR270C, strain vph1, stronger effect = lower value 1.07 | locus YOR290C, strain snf2, stronger effect = lower value 0.994 | locus YPL051W, strain arl3, stronger effect = lower value 1 | locus YPL078C, strain atp4, stronger effect = lower value 0.986 | locus YPL106C, strain sse1, stronger effect = lower value 0.971 | locus YPL240C, strain hsp82, stronger effect = lower value 1.01 | locus YPL256C, strain CLN2, stronger effect = lower value 0.988
